The supplement of paper PMC10933113
Structures can show the parent of a compound that is named as a salt. ± gives the uncertainty stated by the source.

test system: THP-1; assay: CD54 surface expression induction over DMSO control (% over DMSO); higher = stronger dendritic cell activation; settings: exposure time: 24 h
Protocol: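 hCLAT-like CD54 and CD86 surface expression on THP1 cells after 24 h exposure at a single concentration (highest non-cytotoxic concentration, or 100-200 µM if not cytotoxic). Flow cytometry (iQue) was run on 5,000 live cells.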

SMILES | CD54 surface expression induction
C=CC(=O)OCC(COC(=O)C=C)(COC(=O)C=C)COC(=O)C=C [Pentaerythritol tetraacrylate] (10 µM) | 1.03 ± 1.9
CCC(C)(NC(=O)c1cc(Cl)c(C)c(Cl)c1)C(=O)CCl (centres undefined) [Zoxamide] (10 µM) | 10.1 ± 25
Nc1ccc(Cl)cc1Cl [2,4-Dichloroaniline] (200 µM) | -7.56 ± 1.5
O=C(O)c1ccc(=O)[nH]c1 [6-Hydroxynicotinic acid] (100 µM) | -3.56 ± 0.01
Cc1cc(C2CC2)nc(Nc2ccccc2)n1 [Cyprodinil] (200 µM) | 2.24 ± 3.2
S=C=NCc1ccccc1 (10 µM) | 10.5 ± 7.8
N#CCC#N [Propanedinitrile] (199 µM) | -2.75 ± 3
CN(C)c1ccc(N(C)C)cc1 [*N,N,N',N'-Tetramethyl-p-phenylenediamine] (200 µM) | 91.8 ± 6
ClC1=C(Cl)C(Cl)(Cl)C(Cl)=C1Cl [Hexachlorocyclopentadiene] (200 µM) | 47.8 ± 5.2
[OH-].c1cc[c]([Sn+]([c]2ccccc2)[c]2ccccc2)cc1 [Triphenyltin hydroxide] (10 µM) | 54.7 ± 30
C[C@]12CC[C@H](O)C[C@H]1CC[C@@H]1[C@@H]2C[C@@H](O)[C@]2(C)[C@@H](C3=CC(=O)OC3)CC[C@]12O [Digoxigenin] (10 µM) | 27.6 ± 4.9
CCS(=O)(=O)CCSP(=O)(OC)OC [Demeton-S-methylsulphon] (10 µM) | -8.94 ± 5.5
CCOP(=S)(OCC)SC(CCl)N1C(=O)c2ccccc2C1=O (centres undefined) [Dialifor] (100 µM) | -4.61 ± 27
CCOCN(C(=O)CCl)c1c(C)cccc1CC [Acetochlor] (10 µM) | 104 ± 21
O=C(CCl)c1ccccc1 [2-Chloroacetophenone] (100 µM) | 24.1 ± 11
CCC(C)(CC)c1cc(NC(=O)c2c(OC)cccc2OC)on1 [Isoxaben] (200 µM) | -4.09 ± 5.1
OC[P+](CO)(CO)CO [Tetrakis(hydroxymethyl)phosphonium SO4] (100 µM) | 8.38 ± 1.4
Nc1ccc(-c2ccccc2)cc1 [4-Biphenylamine hydrochloride] (100 µM) | -0.07 ± 4.1
COc1ccc2[nH]cc(CCN(C(C)C)C(C)C)c2c1 [5-Methoxy-N,N-diisopropyltryptamine hydrochloride] (224.7 µM) | -7.18 ± 11
C=C1C[C@@H]2[C@H](CC[C@]3(C)C(=O)CC[C@@H]23)[C@@]2(C)C=CC(=O)C=C12 [Exemestane] (100 µM) | -0.45 ± 0.02

SMILES | CD54 surface expression induction
Nc1ccc(N)cc1 [1,4-Benzenediamine] (10 µM) | 30.8
CCOP(=S)(OCC)Oc1cnc2ccccc2n1 [Quinalphos] (200 µM) | -1.41 ± 9
Cl/C=C\C[N+]12CN3CN(CN(C3)C1)C2 [Chloroallyl methenamine chloride] (10 µM) | 3.14 ± 2.9
Nc1ccc2ccccc2c1 [2-Naphthylamine] (100 µM) | 10.3 ± 0.75
CC(C)(C)C(=O)CCl [1-Chloro-3,3-dimethyl-butan-2-one] (200 µM) | -19.8 ± 13
COc1ccccc1N [2-Methoxyaniline hydrochloride] (100 µM) | 2.44 ± 0.25
c1ccc(-c2cccc(-c3ccccc3)c2)cc1 [1,1':3',1''-Terphenyl] (200 µM) | -8.04 ± 5.3
COP(=O)(OC)OC(Br)C(Cl)(Cl)Br (centres undefined) [Naled] (100 µM) | 3.64 ± 4.3
Cc1ccc2c(c1N)C(=O)c1ccccc1C2=O [1-Amino-2-methylanthraquinone] (100 µM) | 131 ± 21
COP(=S)(OC)Oc1nc(Cl)c(Cl)cc1Cl [Chlorpyrifos-methyl] (200 µM) | 20.5 ± 8.1
Cc1ccc(N=C=O)cc1N=C=O [Toluene-2,4-diisocyanate] (100 µM) | -17 ± 4.1
O=C1C(Cl)=C(Cl)C(=O)C(Cl)=C1Cl [Chloranil] (100 µM) | 17.4 ± 13
CS/C(C)=N\OC(=O)N(C)SN(C)C(=O)O/N=C(\C)SC [Thiodicarb] (10 µM) | -6.62 ± 5
NCCc1ccc(O)cc1 [Tyramine] (100 µM) | -4.6 ± 1.1
[CH3][Hg][Cl] [Methyl mercuric (II) chloride] (10 µM) | 36.6 ± 5.5
CC(C)=CC1C(C(=O)OCc2coc(Cc3ccccc3)c2)C1(C)C (centres undefined) [Resmethrin] (200 µM) | 19.8 ± 10
CCOC(=O)NC(=S)Nc1ccccc1NC(=S)NC(=O)OCC [Thiophanate] (100 µM) | 18.5 ± 4.7
NNCc1ccccc1 (100 µM) | -19.4 ± 21
COc1ccc(C(c2ccc(OC)cc2)C(Cl)(Cl)Cl)cc1 [Methoxychlor] (200 µM) | 27.4 ± 9.6
